# High-throughput results from PubChem.
# Most compounds without a hit are left out; they make up all but 4.8% or so of the library.
# ssDAF-12 act = S. stercoralis DAF-12 nuclear receptor activators, primary screen, cell-based, luminescence, HEK293, GRIP1 co-expression, lit1-tk-luc; HEK293 ssDAF-12/GRIP1 lit1-tk-luc reporter; % of 3 µM dafachronic acid response; Nuclear hormone receptor DAF-12 (Strongyloides stercoralis); activation, % at 6.8 µM; hit rate 1% among 370,000;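 active = activation above the mean over all tested compounds plus 3 SD, cut at about 0.9% in these data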;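 also: 0% = DMSO-only wells and 100% = 3 µM delta7-dafachronic acid wells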
# hcDAF-12 act = H. contortus DAF-12 nuclear receptor activators, primary screen, cell-based, luminescence, HEK293, lit1-tk-luc reporter; HEK293 hcDAF-12 lit1-tk-luc reporter; 0% DMSO, 100% Δ7-dafachronic acid; activation, % at 6.8 µM; hit rate 1.4% among 370,000; AID 652067, 2013;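 active = activation above the mean of all tested compounds plus 3 SD, cut at about 5.5% in these data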;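 also: 100% = response to 3 µM Δ7-dafachronic acid high control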
# SMARCA2 act = SMARCA2 (BRM) function activators, primary screen, cell-based, luminescence, high throughput; AID 652017, 2013; MG213 cells, MMTV-luciferase reporter, dexamethasone, overnight; activation, % at 9.1 µM; hit rate 1% among 370,000; in the data active = activation above about 7.8%;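 also: 0% = vehicle wells and 100% = reference activator wells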
# hgDAF-12 ag = H. glycines DAF-12 receptor agonists, primary screen, cell-based, luminescence, HEK293, GAL4 fusion, UAS-luciferase; AID 687014, 2013; activation, % at 6.8 µM; HEK293 GAL4-hgDAF12 UAS-luciferase reporter, agonist luminescence; normalized to butyrate control; hit rate 1.8% among 370,000; Nuclear hormone receptor DAF-12 (Heterodera glycines), GAL4 fusion;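 active = activation above a cutoff set at the mean of all screened compounds plus 3 SD, cut at about 10% in these data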;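 also: 0% = DMSO wells and 100% = sodium butyrate wells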
# DAX1 inh-1 = DAX1 (NR0B1) inhibitors, primary screen, cell-based, HEK293, Gal4-DAX1, luciferase luminescence; hit rate 0.99% among 340,000; Nuclear receptor subfamily 0 group B member 1 (Homo sapiens), P51843; HEK293 Gal4-DAX1 luciferase reporter; inhibition, % at 6.75 µM;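 active = inhibition above the mean over all tested compounds plus 3 SD, cut at about 4.2% in these data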;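 also: 0% = DAX1-transfected cells with DMSO and 100% = empty-vector control cells with DMSO; inhibition shows as a rise in luminescence from relieved DAX1 repression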
# Target sequence (P51843 207-470 limits assumed): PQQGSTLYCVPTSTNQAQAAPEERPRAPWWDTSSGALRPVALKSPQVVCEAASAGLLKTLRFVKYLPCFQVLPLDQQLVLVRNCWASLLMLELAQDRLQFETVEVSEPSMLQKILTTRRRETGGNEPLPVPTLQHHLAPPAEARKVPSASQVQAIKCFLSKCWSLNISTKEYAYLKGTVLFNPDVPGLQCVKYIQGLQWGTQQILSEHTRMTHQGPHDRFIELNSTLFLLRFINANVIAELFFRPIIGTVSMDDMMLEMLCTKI
# DAX1 inh-2 = DAX1 (NR0B1) inhibitors on StAR promoter, primary screen, cell-based, luminescence, SF-1 (NR5A1), full-length DAX-1. HEK293T StAR-luciferase reporter, SF-1/DAX-1 repression relief. inhibition, % at 6.8 µM. hit rate 1.1% among 370,000;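 active = inhibition above the mean over all tested compounds plus 3 SD, cut at about 3.6% in these data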;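 also: 0% = DAX-1 cells with DMSO and 100% = cells lacking DAX-1 with DMSO; higher inhibition means more luminescence from relief of DAX-1 repression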
# LXRb hcDAF ctr = LXR agonists, Gal4 luciferase reporter, confirmation, counter-screen for hcDAF-12 agonist project, cell-based, luminescence, HEK293, H. contortus campaign; shares compounds with hcDAF-12 act; HEK293 Gal4-LXR tk-luc reporter, 24 h; normalized: DMSO 0%, positive control 100%; activation, % at 6.8 µM; 3,400 tested, under 10 active; AID 743027, 2013;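 active = mean percent activation of the reporter above a cutoff set as the average over tested compounds plus their standard deviation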
# hcDAF12 ag = H. contortus DAF-12 receptor agonists, confirmation, cell-based, luminescence, HEK293, lit1-tk-luc, triplicate; shares compounds with hcDAF-12 act; HEK293 hcDAF-12 lit1-tk-luc reporter; % of Δ7-dafachronic acid response; activation, % at 6.8 µM; hit rate 61% among 3,400; AID 743032, 2013;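 active = mean activation across triplicate tests above the threshold derived from the earlier primary screen, cut at about 5.5% in these data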;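 also: 0% = DMSO only wells and 100% = 3 µM Δ7-dafachronic acid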
# An asterisk follows results filed as active; . = no result shown.
SMILES,ssDAF-12 act,hcDAF-12 act,SMARCA2 act,hgDAF-12 ag,DAX1 inh-1,DAX1 inh-2,LXRb hcDAF ctr,hcDAF12 ag
N/C(=N\NC(=O)Nc1ccccc1)c1ccccn1,0,7.7*,0,5,.,3,0,2
O=C(CSc1nc2sc3c(c2c(=O)n1-c1ccc(Cl)cc1)CCC3)Nc1ccc(C(=O)O)cc1,-1,7.9*,-2,0,.,1,0,2
CC(=O)C1CCCN(C(=O)c2ccc3oc(CCc4ccccc4)nc3c2)C1 (stereo not given),1,7.0*,2,4,1,3.9*,0,3
O=C(NNc1nc2ccccc2s1)c1ccc(F)cc1,2.1*,9.6*,-1,3,0,0,0,1
COc1ccc2oc(=O)c(C(=O)NCc3ccc(F)cc3)cc2c1,-2,-1,-3,1,0,0,.,.
COc1ccc(CCNC(=O)c2ccc3ccccc3n2)cc1,0,7.2*,7,11*,0,0,0,4
c1ccc(-c2nc3cc4ccccc4cc3[nH]2)nc1,0,8.8*,5,9,-3,2,2,11*
O=C(O)c1ccccc1-c1noc(-c2ccccc2F)n1,0,7.3*,.,12*,.,.,1,5
Cc1c(C(=N)C(C#N)C#N)c(=N)oc2c1ccc1ccccc12,1,8.2*,1,3,0,0,0,8.1*
Fc1ccc(-c2nc3c(Cl)cc(C(F)(F)F)cn3c2Cl)cc1,0,9.6*,4,6,7.9*,1,1,8.7*
COc1cc(OC)cc(C(=O)NNC(=S)Nc2ccccc2OC)c1,-2,2,-3,2,2,0,.,.
Cc1ccc(-c2nc3cccnc3s2)cc1NC(=O)c1ccco1,0,13*,3,9,1,2,0,4
NC(=O)Nn1c(CCC(=O)O)ccc1-c1ccc(F)cc1,-1,2,-4,0,1,0,.,.
O=C1CCCC2=C1Sc1ccccc1N2,-1,7.8*,-5,-1,.,0,0,4
CC(=O)Nc1c(O)nc(SCC(=O)Nc2cccc(C)c2)[nH]c1=O,-1,0,-2,0,1,0,.,.
COc1ccc(-c2ncn(CCc3ccccc3OC)c2C(C)C)cc1,-2,-4,-5,-4,.,-1,.,.
c1ccc(N2CC3CCc4ccccc4C3=N2)cc1 (stereo not given),1.4*,12*,7,7,4,1,1,12*
Oc1cccc(-c2nnc(-c3cccc(O)c3)nn2)c1,2.3*,12*,1,2,-5,4.1*,2,17*
COc1cc(OC)cc(C(=O)NC(=S)N2CCCCC2c2cccnc2)c1 (stereo not given),-1,0,-1,-2,4,1,.,.
CC(=O)c1cccc(Nc2nc(-c3cccnc3)cs2)c1,0,0,2,8,1,1,.,.
O=c1cc(O)nc(SCc2ccccc2)[nH]1,-2,6.7*,-2,-2,1,0,0,2
CC(=O)c1ccc(Cc2ccc(C(C)=O)cc2)cc1,-2,-2,0,2,-2,0,.,.
c1ccc(C[C@H]2CNCCN2CCc2cccc3ccccc23)cc1,-1,0,1,0,1,0,.,.
Cc1cccnc1Nc1nc(-c2ccccc2)cs1,1.7*,14*,3,13*,4,3.7*,2,14*
Cc1ccc2ncnc(Nc3cccc([N+](=O)[O-])c3)c2c1,-2,-2,0,0,0,-1,.,.
SMILES,ssDAF-12 act,hcDAF-12 act,SMARCA2 act,hgDAF-12 ag,DAX1 inh-1,DAX1 inh-2,LXRb hcDAF ctr,hcDAF12 ag
CCCCNC(=O)c1ccc(NC(=O)C2CCCO2)cc1 (stereo not given),0,-1,-3,2,0,0,.,.
c1cncc(-c2nc(-c3ccc4c(c3)OCO4)cs2)c1,0,6.8*,7,12*,1,2,1,5
CCCOc1ccc(C2Nc3cccc4cccc(c34)N2)cc1,0,6.7*,-1,2,0,0,0,4
CCn1ncc(Br)c1C(=O)Nc1ccc(C(C)C)cc1,-1,7.8*,-2,10,1,0,0,3
c1coc(-c2cnc3ccccc3n2)c1,0,7.8*,3,8,4.4*,3,1,5.7*
CCCCCCSc1ccc(-c2nc3ccccn3c2NCCCC)cc1,-1,-2,3,3,0,0,.,.
CC(=O)c1ccc(NC(=O)Cn2cnc(S(=O)(=O)N3CCOCC3)c2)cc1,-1,0,0,0,1,0,.,.
Cc1ccc(CN=C2Nc3ccccc3CS2)cc1,0,9.7*,6,15*,1,4.1*,2,10*
Cc1ccc(S(=O)(=O)NC(=O)NCCCN2CCOCC2)cc1,0,7.6*,-1,0,3,0,0,1
Cc1ccc2c(c1)NC(=O)CC(c1ccccc1)=N2,-1,-1,2,1,1,1,.,.
CC(C)(C)NC(=O)CN(Cc1cccs1)C(=O)CNS(=O)(=O)c1ccc(F)cc1,-1,-2,-3,-3,-1,0,.,.
COCc1cc(C)nc(OCC(=O)N/N=C/c2ccc(OC)c(O)c2)c1C#N,-1,-1,-2,3,-1,-1,.,.
CC(C)[C@H](Nc1ccc(S(=O)(=O)N2CCOCC2)cc1[N+](=O)[O-])C(=O)OCC(N)=O,-1,-2,6,0,2,0,.,.
COc1cc(C(=O)NC(=S)N(CCc2ccccc2)CCc2ccccc2)cc(OC)c1OC,-2,-3,-3,-3,-3,-3,.,.
CCOc1ccc(NC(=S)NNc2ccnc3cc(Cl)ccc23)cc1,-2,7.9*,5,0,1,1,-1,-2
